Data: PubChem BioAssay AID1868 (National Center for Advancing Translational Sciences (NCATS), 2009)
Hit rate of the full screen: of about 270,000 compounds, about 20 (0.007%) were called active. Calls follow the shape of the dose curve; as a rule, active = well fitted inhibition curve with a large enough effect; inconclusive = small, poorly fitted or top-dose-only effect, or effect the other way; inactive = flat fitted curve, though single readings scatter. These entries were drawn from the full list.

The compounds below were run against Galactokinase (Homo sapiens) (UniProt P51570) (assay: qHTS Assay for Inhibitors of Human Galactokinase (GALK)). Conditions: Purified GALK, Kinase-Glo residual ATP luminescence; series mostly up to 57.5 µM; activity change, negative = inhibition: at the top concentration.
From the text: NIH Molecular Libraries Probe Production Centers Network [MLPCN] NIH Chemical Genomics Center [NCGC] MLPCN Grant: R03 MH085689-01 Assay Submitter (PI): Kent Lai (University of Utah School of Medicine, 50 N Mario Capecchi Drive, Salt Lake City, UT 84132) NCGC Assay Overview: Inherited deficiency of galactose-1-phosphate uridyltransferase (GALT) can result in a potentially lethal disorder called Classic Galactosemia (OMIM 230400). Several lines of evidence indicate that an elevated level of galactose-1-phosphate (gal-1-p), the product of galactokinase (GALK), is a major, if not sole, pathogenic mechanism in patients with classic galactosemia. Therefore, finding inhibitors of GALK is a potential novel therapy for this inherent metabolic disease and is the long term goal of this project. GALK (provided by the assay submitter) was assayed using ATP and D-(+)-Galactose (Sigma-Aldrich cat# G0750) as substrates. Promega Kinase-Glo Plus (cat# V3774) technology was used to detect the residual ATP following kinetic reaction. Briefly, the Kinase-Glo Plus contains Ultra-Glo [2] luciferase and D-luciferin which generates a bioluminescence signal from the remaining ATP.
NCGC Assay Protocol Summary: Three uL/well of ATP-buffer solution (35 uM ATP, 20mM HEPES pH8.0, 5 mM MgCl2, 60 mM NaCl, 1 mM DTT, 0.01% BSA final concentration) was dispensed into 1536-well, assay plates (Greiner, solid white medium-binding plates) with Aurora Discovery BioRAPTR Flying Reagent Dispenser (FRD; Beckton-Dickenson). Compound solution (23 nL) was transferred to the assay plate using the Kalypsys 1536-pin tool. One uL/well GALK-galactose solution (5 nM GALK, 100 uM galactose, 20 mM HEPES pH8.0, 5 mM MgCl2, 60 mM NaCl, 1 mM DTT, 0.01% BSA final concentration) was then added using the FRD yielding a total kinase reaction volume of 4 uL/ well. After 1 hour of room temperature incubation, 4 uL Kinase-Glo Plus reagent was added for a final assay volume of 8 uL/ well. Luminescence was detected with the ViewLux plate reader (Perkin Elmer, Waltham, MA) after 10 min incubation using a 1 sec exposure time and 2x binning.
% is scaled to controls: 0 for no effect and ±100 for the full control effect.

Sequence of Galactokinase (Homo sapiens) (P51570 whole entry, looked up): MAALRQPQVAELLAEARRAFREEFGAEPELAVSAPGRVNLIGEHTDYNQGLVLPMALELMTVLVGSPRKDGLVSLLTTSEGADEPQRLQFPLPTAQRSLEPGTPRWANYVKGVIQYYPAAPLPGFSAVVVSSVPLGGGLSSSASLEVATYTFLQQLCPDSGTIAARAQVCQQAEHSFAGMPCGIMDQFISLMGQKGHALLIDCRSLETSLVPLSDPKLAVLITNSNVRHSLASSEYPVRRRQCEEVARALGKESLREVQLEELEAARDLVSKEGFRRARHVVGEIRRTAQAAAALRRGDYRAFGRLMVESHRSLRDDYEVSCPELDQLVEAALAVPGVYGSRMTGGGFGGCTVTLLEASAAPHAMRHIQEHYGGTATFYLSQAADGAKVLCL

Activity change, negative = inhibition, inactive:
Brc1ccccc1CN1CCC(Cc2ccccc2)CC1 -0.837%
CC1CCN(C2=NC(=O)/C(=C/c3ccc(O)cc3)S2)CC1 -3.46%
CC1(C)Cc2c(sc(NC(=O)C(=O)N3CCOCC3)c2C#N)CO1 -2.42%
COc1cc(Cl)ccc1OCc1cc(C(=O)N2CC[C@@H]3CCCC[C@H]3C2)no1 3.62%
CCOc1ccc(CN2CCNC(=O)C2CC(=O)NCCCC2CCCC2)cc1 (configuration not stated) -3.91%
CCOc1ccc(S(=O)(=O)N2CCCC(C(=O)N3CCC(C(N)=O)CC3)C2)cc1Cl (configuration not stated) 6.26%
C=CCOc1ccc(/C=C/C(=O)OCC(=O)NC2CCCCCC2)cc1 0.149%
CN(c1ccccc1)S(=O)(=O)c1ccc(NC(=O)COc2ccccc2)cc1 -2.58%
Oc1cccc(/C=N/Nc2ccc(Cl)nn2)c1O 3.86%
O=C(NCCNc1ccc([N+](=O)[O-])cc1Cl)c1ccccc1F 2.76%
COc1ccc(S(=O)(=O)/N=C2\C=C(NS(=O)(=O)c3ccccc3)C(=O)c3ccccc32)cc1 2.13%
Cn1c(Nc2cccc(Cl)c2)nc2ccccc21 3.7%
CCn1c(=O)c(C(=O)NCc2ccc3c(c2)OCO3)c(O)c2ccccc21 -0.778%
O=C(Nc1ccc(Cl)c(Cl)c1)c1ccccc1NC(=O)C1CC=CCC1C(=O)O (configuration not stated) -1.72%
Cc1cccc(N2CCN(C(=O)CCS(=O)(=O)c3ccc4c(c3)NC(=O)C(C)S4)CC2)c1C (configuration not stated) -0.901%
CC(C)(C)NC(=O)C(c1ccc(Cl)cc1)N(CCO)C(=O)c1snc(C(N)=O)c1N (configuration not stated) 9.43%
O=C(CN1CCCC1)Nc1sc2c(c1C(=O)Nc1ccccc1)CCCC2 0.0885%
O=C(N/N=C/c1cccc(OCc2ccccc2)c1)c1ccc(Br)o1 4.11%
Cc1cc(C)n(CC(O)COc2ccc(C(C)(C)C)cc2)n1 (configuration not stated) 6.25%
COc1ccc(Oc2cn[nH]c2-c2ccc(OC)cc2O)cc1 6.03%
CSc1nnc(NC(=O)c2nc(S(=O)(=O)Cc3ccc(C)cc3)ncc2Cl)s1 -8.93%
Cc1cc(N=Nc2ccc3ccccc3c2)ccc1O -2.63%
Cc1ccc(-c2nc(-c3ccncc3)no2)c(C)c1 0%
CCCNC(=O)CCn1nc(-c2ccccc2)c2ccccc2c1=O 0.567%
COc1ccc(C(=O)/C=C/c2cccnc2)c(OC)c1 0.185%
COc1ccc(S(=O)(=O)N2CCN(C(=O)N(C)C)C2C)cc1 (configuration not stated) -1.94%
CN(C)S(=O)(=O)N1CCC(Oc2cccc(C(=O)NCCCC3CCCC3)c2)CC1 -10.2%
O=C(Nc1ccccc1)c1ccc2c(c1)OCCCO2 3.05%
Cc1[nH]n(C(N)=S)c(=O)c1N=Nc1ccc(Cl)cc1Cl 4.38%
O=C(NC(=S)Nc1ccc(Cl)cc1Cl)C1CC1 2.25%
COc1cccc(CNc2ncc(-c3ccccc3)n2C)c1 -6.73%
CCOc1ccccc1/C=N/Nc1nc2ccccc2o1 -3.29%
COc1ccc(CNc2cc(C)cc(C)c2)cc1OC 3.43%
Cc1ccc(NC(=O)Nc2cccnc2)cc1 4.12%
COc1ccc2cc(C(=O)C3CCCN(C(=O)c4sc(C)nc4C)C3)ccc2c1 (configuration not stated) 7.03%
CC(C)(C)C(=O)Nc1ccc(-c2cn3cccnc3n2)cc1 -0.896%
CC1(C(=O)N/N=C/c2cc3c(cc2Br)OCO3)CC1(Br)Br (configuration not stated) -6.75%
c1ccc(Cc2ccc(OCCn3ccnc3)cc2)cc1 2.93%
CNS(=O)(=O)c1ccc(NC(=O)Nc2ccc3c(c2)OCO3)cc1 2.4%
CC(=O)N(C)c1ccc(NC(=O)Nc2cccc3ccccc23)cc1 4.09%
Cc1nonc1NC(=O)c1oc2ccccc2c1C 4.67%
O=C(NCCCN1CCOCC1)c1ccc2c(c1)N(Cc1cccc(F)c1)C(=O)c1ccccc1S2 -2.22%
CSc1ccccc1OCc1cc(C(=O)N2C[C@H]3CC[C@H]2C3)no1 -3.8%
O=C(CNC(=O)Cc1ccccc1)N=Nc1c(O)[nH]c2ccc(Br)cc12 -8.43%
O=C(O)Cc1ccc(NC(=O)Nc2cccc3ccccc23)cc1 0.889%
COc1ccc(C(=O)NC2=NCCS2)c(OC)c1 -5.52%
CCCOC1CCCN(C(=O)c2cc(COc3cncc(Cl)c3)on2)C1 (configuration not stated) 1.7%
CCc1ccc(C(=O)NC(=S)Nc2ccccc2N2CCOCC2)cc1 -4.65%
Nc1cc(N)nc(SCc2cccc(F)c2)n1 -1.43%
Cc1ccc(NS(=O)(=O)c2ccc3c(c2)n(C)c(=O)c(=O)n3C)c(C)c1 -0.414%
COc1ccc(N(Cc2ccc(N(C)C)cc2)C(=O)c2ccc(S(C)(=O)=O)cc2)cc1 -2.56%
CCCCC(=O)Nc1ccccc1N1CCN(c2ccc(F)cc2)CC1 -6.49%
CC(=O)Nc1ccc(NC(=O)C2CCCN2S(=O)(=O)c2cccc(C(F)(F)F)c2)cc1 (configuration not stated) 1.26%
COc1ccc(-c2noc(CCCC(=O)NC3CCCC3)n2)cc1OC 1.8%
O=C(/C=C/c1ccco1)NC(=S)Nc1ccccc1Br 5.8%
COc1ccc(CCNC(=O)C2CCCN(S(=O)(=O)c3ccc(OC)cc3)C2)cc1 (configuration not stated) 10.8%
Cc1ccnc(NC(=O)CCNS(=O)(=O)c2ccc(C)c(C)c2)c1 -1.07%
O=C(Nc1nnc(C2CC2)s1)c1cc(Cl)sc1Cl -5.34%
COc1ccc(Nc2ncnc3sc(C)cc23)cc1 1.63%
O=C(CN1CCC(NC(=O)C2CC2)CC1)Nc1ccccc1[N+](=O)[O-] -0.918%
Cc1cccc(C(=O)NC(=S)N(C)C2CCCCC2)c1 -5.91%
CN(CCO)c1ccc(/C=N/Nc2nncc3ccccc23)cc1 21.5%
O=C(NCC(=O)N1CCN(c2ccccc2F)CC1)c1cccs1 -7.14%
Cc1ccc2nc(N3C(=O)C(O)=C(C(=O)c4ccco4)C3c3cccc(O)c3)sc2c1 (configuration not stated) -6.84%
C[n+]1cc(-c2ccccc2)oc1-c1ccccc1 -1.02%
Cc1cnc(NC(=O)c2ccc(Cl)nc2)s1 2.83%
C=CCN1CCN(C(=O)CCCc2ccccc2)CC1 3.4%
COc1ccc(N2CCN(S(=O)(=O)c3ccc4c(c3)N(C(C)=O)CCO4)CC2)cc1 -0.739%
O=C(O)CCC(=O)N(Cc1ccccc1)Cc1ccccc1 0%
Cc1noc(C)c1CCC(=O)N1CCCC(CO)(Cc2ccccc2)C1 (configuration not stated) 2.49%
O=C(c1noc2c1CCCC2)N1CCc2ccccc2C1 -2.74%
Cc1cccc(NC(=O)c2ccc3c(=O)n(CC4CCCO4)c(=S)[nH]c3c2)c1 (configuration not stated) 14.2%
COc1cccc(NC(=O)C(=O)c2cn(CC(=O)N3CCOCC3)c3ccccc23)c1 0.368%
CCOC(=O)C1CCCN(CCSc2ccc(C)cc2)C1 (configuration not stated) -3.07%
O=C(Nc1ccc(S(=O)(=O)NCC2CCCO2)cc1)c1ccc(F)cc1 (configuration not stated) -2.11%
Cc1ccccc1NC(=S)NC(=O)Cc1ccc(Cl)cc1 7.47%
COCCN1CCN(C(=O)c2cc(COc3ccc(F)cc3Cl)on2)CC1 5.12%
COc1ccc(N(C(=O)c2snc(C(N)=O)c2N)C(C(=O)NC2CCCC2)c2ccc(C)o2)c(OC)c1 (configuration not stated) -1.02%
O=C(CCl)NNc1nc(-c2ccccc2)c2cc(Cl)ccc2n1 0.907%
CCOC(=O)Nc1ccc2c(c1)N(C(=O)CCCl)c1ccccc1[S@]2=O -2.31%
NC(=O)CSc1nnc(NC(=O)c2ccc(Br)o2)s1 3.28%
CN(C(=O)CCN1C(=O)/C(=C/c2ccccc2F)SC1=S)C1CCS(=O)(=O)C1 (configuration not stated) 7.27%
O=C(CC(n1cncn1)C(Cl)(Cl)Cl)c1ccc([N+](=O)[O-])cc1 (configuration not stated) 1.45%
Cc1ccc(NC(=O)CSc2cccc3cccnc23)c(C)c1 -1.71%
Cc1ccc(/C=N/NC(=O)c2cc3ccccc3cc2O)o1 0.24%
COc1ccc(OCc2cc(C(=O)N3CCCC3)no2)c2ccccc12 -7.05%
COc1ccccc1C(=O)NC(=S)Nc1ccccc1N1CCCCC1 -4.03%
COc1ccc([N+](=O)[O-])cc1N(CC(=O)Nc1ccccc1C(=O)N1CCOCC1)S(C)(=O)=O 2.62%
COc1cccc(C(=O)N/N=C(\C)c2cccc(NC(=O)c3ccc(F)cc3)c2)c1OC -11.7%
Oc1ccccc1-c1cc(-c2ccc(Cl)cc2)n[nH]1 -6.23%
CCSc1nc2sc3c(c2c(=O)n1-c1ccc(C)cc1)CCN(C)C3 -3.96%
COc1ccc(NCCc2ccccn2)cc1 -1.27%
Cc1ccc(NS(=O)(=O)c2ccc3c(c2)oc(=O)n3C)c(C)c1 2.68%
O=C(Nc1cccc(Cl)c1Cl)c1ccccc1NC(=O)C1CC=CCC1C(=O)O (configuration not stated) -4.93%
S=C(Nc1ccc(Cl)cc1Cl)N1CCCC1 0.847%
O=C(Nc1ccnn1C1CCN(Cc2cccc(OCCO)c2)CC1)C1CCCC1 3.25%
CC(C)(C)c1ccc(Cn2nnc3c(=O)[nH]c(C4CCCN(C(=O)c5ccco5)C4)nc32)cc1 (configuration not stated) -1.13%
CCc1ccccc1OCC(=O)Nc1ccc2c(c1)OCCO2 13.3%
O=[N+]([O-])c1ccc2c(c1)Nc1nc3ccccc3nc1N2 6.04%
CC1CN(C(=O)CCC(=O)NCCCN2CCC(Cc3ccccc3)CC2)c2cc(Cl)ccc2O1 (configuration not stated) -0.958%
Cc1ccc(CSc2nsc(C)c2C#N)cc1 -1.65%
CC(=O)c1ccc(NC(=O)c2sc3nc4n(c(=O)c3c2C)CCCCC4)cc1 3.59%
CC(C)=CCN1CCN(CCCc2ccccc2)CC1CCO (configuration not stated) 3.23%
O=C(Nc1ccc(C2CC2(Cl)Cl)cc1)c1cccc([N+](=O)[O-])c1 (configuration not stated) 0.976%
COc1ccccc1/C=C/C(=O)NC(=S)N1CCOCC1 -1.25%
COC(=O)c1ccc(COc2ccc(/C=C/C(=O)c3ccc(OC)c(CSCC(=O)O)c3)cc2OC)cc1 -6.55%
COc1ccc(NC(=O)CCCC2CCCCC2)c(OC)c1 -2.48%
O=c1c2ccccc2ncn1CCCCOc1ccccc1F 1.26%
Brc1ccccc1/C=N/Nc1nc2ccccc2o1 -2.18%
COc1ccc(OC)c(NC(=O)Cc2cccs2)c1 -3.6%
CC(CN1CCOCC1)OC(=O)c1ccc(C(C)(C)C)cc1 (configuration not stated) 5.88%
O=C(CNC(=O)c1ccc(F)cc1)c1ccccc1 7.94%
